USP7 inh = blocks human USP7 ubiquitin-rhodamine cleavage. hit rate 0.3% among 47,000. purified USP7, Ub-rhodamine cleavage fluorescence. Q93009. inhibition, % at 20 µM. AID 1645854
USP17 inh = human USP17-like deubiquitinase inhibition. A8MUK1. purified USP17, Ub-rhodamine cleavage fluorescence, 3 h. inhibition, % at 50 µM. hit rate 6.5% among 47,000. AID 1645855
USP8 inh = blocks human USP8 ubiquitin-rhodamine cleavage; purified USP8, Ub-rhodamine cleavage fluorescence, 30 min; inhibition, % at 20 µM; hit rate 4.2% among 47,000; P40818; AID 1645853
UCHL1 block = human UCHL1 deubiquitinase inhibition. P09936. purified UCHL1, Ub-rhodamine cleavage fluorescence. inhibition, % at 20 µM. hit rate 0.2% among 47,000. AID 1645859
Target sequence (P09936 whole entry, looked up): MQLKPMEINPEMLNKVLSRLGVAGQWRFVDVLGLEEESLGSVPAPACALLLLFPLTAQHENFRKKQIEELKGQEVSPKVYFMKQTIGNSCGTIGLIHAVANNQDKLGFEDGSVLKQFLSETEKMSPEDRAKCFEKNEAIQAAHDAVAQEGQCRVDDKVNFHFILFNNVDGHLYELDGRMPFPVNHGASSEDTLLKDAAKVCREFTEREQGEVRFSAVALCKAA
OTUD3 block = human OTUD3 deubiquitinase inhibition. Q5T2D3. purified OTUD3, Ub-rhodamine fluorescence, 2 h. hit rate 0.7% among 47,000. inhibition, % at 25 µM. AID 1645858
USP10 inh = inhibitors of human USP10 deubiquitinase; Q14694; purified USP10, Ub-rhodamine fluorescence, 60 min; inhibition, % at 20 µM; hit rate 1.1% among 47,000; AID 1645856
An asterisk follows results filed as active. Sampled rows, rich in hits. Any-hit rate of the full collection: about 9.2%. Cut-off read from the data, not from the text of the source: active = inhibition above about 30%; inactive = the rest.

SMILES | USP7 inh | USP17 inh | USP8 inh | UCHL1 block | OTUD3 block | USP10 inh
COc1ccc(Cc2nnc(NC(C)c3ccccc3)[nH]c2=O)cc1 (configuration not stated) | 15 | 15 | 67* | 4 | 10 | 31*
COc1ccc(-c2noc(CCn3c(=O)[nH]c4ccccc4c3=O)n2)c(OC)c1 | 2 | -22 | 9 | 1 | -27 | 0
O=C(Oc1ccc2ccccc2c1)c1ccccc1Oc1ccccc1 | 9 | 13 | 22 | 4 | 15 | 6
Cc1cccc(NC(=O)CSc2nnc(-c3n[nH]c4c3CCC4)n2N)c1 | 3 | 63* | 8 | 3 | 14 | 4
CN(Cc1nc2cc(Cl)ccc2c(=O)[nH]1)Cc1ccccc1F | -2 | -6 | -11 | -2 | 12 | -6
COc1cc2cc(C(=O)NCC(=O)Nc3nc4ccccc4s3)n(C)c2cc1OC | 8 | 33* | 3 | 5 | 4 | -6
CCOCCCNC(=O)c1cc2c(=O)n3cccc(C)c3nc2n1Cc1ccccc1 | 2 | 41* | 15 | 0 | 13 | -5
Cc1cccc(OCC(=O)NCC(c2ccc3c(c2)CCCN3C)N2CCOCC2)c1 (configuration not stated) | -1 | -4 | 10 | -2 | -6 | -7
CC(C)CC1NC(=O)C2CCCN2C1=O (configuration not stated) | -115 | 71* | 54* | 41* | 33* | 17
Cc1ccc(CNC(=O)CCc2nnc3c(=O)n(-c4cc(C)cc(C)c4)ccn23)cc1 | 4 | 24 | -87 | 3 | 17 | 19
COc1ccc(-c2nn(-c3ccccc3)cc2C(=O)Nc2ccc(N3CCOCC3)cc2)cc1 | 1 | 18 | 61* | 8 | 10 | 0
O=C(NCC1CCCO1)C1CCN(S(=O)(=O)c2cccc3cnccc23)CC1 (configuration not stated) | 2 | -19 | -42 | -5 | -14 | -14
COC(=O)c1ccc(C2c3[nH]c4ccccc4c3C[C@H]3C(=O)N(CCN4CCOCC4)CC(=O)N23)cc1 (some centres not stated) | -8 | -61 | -29 | -5 | -50 | -7
CCN(c1ccc(NC(=O)CSc2nnc(-c3ccccc3)n2-c2ccc(OC)c(OC)c2)cc1)C(C)C | 11 | 63* | 6 | 11 | 21 | 24
O=C(C[C@@H]1CCN2C[C@@H]1CCCOc1ccccc1CN(C(=O)COc1ccccc1)CC2=O)N1CCOCC1 | -2 | 71* | -1 | 0 | 2 | -3
CC(C)C[C@@H]1NC(=O)[C@H](Cc2ccccc2)N(C)C(=O)[C@H](C)NC(=O)c2ccccc2NC(=O)[C@H](Cc2ccc(O)cc2)N(C)C1=O | 7 | 41* | 9 | 8 | 9 | 5
Cc1ccc(CN2CC[C@@H]3[C@H]2C(=O)NC[C@H](CCC(=O)N2CCN(c4ccccn4)CC2)N3C)cc1 | -5 | -78 | 8 | 0 | -10 | -3
O=C(NCc1ccc(Cl)cc1)C1CCN(c2ncccc2-n2cccc2)CC1 | -41 | -4 | -2 | 4 | -3 | 5
CCOC(=O)C1(Cc2cc(-c3ccc(F)cc3)no2)CCN(Cc2cncn2C)CC1 | 3 | 1 | 14 | 6 | -1 | -1
Cc1ccc(-n2c(=O)[nH]c3c(C(N)=O)nc(-c4ccccn4)nc32)cc1 | 4 | 9 | -64 | -1 | -37 | -6
Cc1cccc(NC(=O)C2CCCN(S(=O)(=O)N3CCOCC3)C2)c1C (configuration not stated) | -1 | -13 | -2 | -3 | -15 | 0
O=C(Nc1cc(F)c2nc(N3CCOCC3)ccc2c1)C1CC1 | -4 | 76* | 59* | 7 | 6 | -8
C=CC1CC(C)CC(C)C1c1c(O)ccn(O)c1=O (configuration not stated) | 3 | 18 | -1 | 2 | 5 | -2
Cn1ncc2c(N3CCOCC3)nc(C(=O)NCc3ccc(Cl)cc3)nc21 | 1 | 5 | 18 | 0 | 7 | -2
CC1Oc2ccccc2C(=O)N(Cc2ccccc2)C1=O (configuration not stated) | -83 | 20 | 18 | 2 | 22 | 3
SMILES | USP7 inh | USP17 inh | USP8 inh | UCHL1 block | OTUD3 block | USP10 inh
CC(C)(CNc1nn2cnnc2c2ccccc12)N1CCOCC1 | 3 | 12 | 23 | 3 | 7 | 5
Cc1c(O)cc(O)cc1O | -138 | 54* | -332 | -155 | 48* | -11
Nc1c(-c2ccsc2)cnn1-c1ccccc1 | -6 | 2 | 57* | 0 | -12 | 6
O=C(Nc1ccccc1)Nc1cnc2ccc(C(=O)NCc3ccncc3)cn2c1=O | 1 | 16 | 15 | -2 | 12 | -1
COc1cc2c(cc1NS(=O)(=O)c1ccc(C)c(C)c1)oc1ccccc12 | 1 | -10 | -35 | -2 | -11 | -2
CC(C)=CCOc1ccc(C[C@H]2NC(=O)[C@@H](C)NC(=O)[C@@H](Cc3ccc(O)cc3)NC(=O)CNC(=O)[C@H](C)NC(=O)[C@H](Cc3ccccc3)OC2=O)cc1 | 13 | 13 | 18 | 9 | 0 | 7
COCCOC(=O)C1=C(C)Nc2nc3ccccc3n2C1c1cc(OC)c(OC)c(OC)c1 (configuration not stated) | 2 | 34* | 4 | 2 | 6 | -1
COc1cc(NC(=O)Cn2c(=O)n(CC3CCC(C(=O)NC4CCCC4)CC3)c(=O)c3ccccc32)cc(OC)c1 (configuration not stated) | 12 | 61* | 9 | 5 | 43* | 12
CN(c1ccccc1)c1ccc2ccc(C(=O)NC3CC3)cn12 | -8 | -5 | -79 | 0 | -4 | -2
COc1cc(=O)c(C(=O)Nc2ccccc2)nn1-c1cccc(F)c1 | 0 | -4 | -9 | -1 | -2 | 0
O=C(CNC(=O)c1cc2ccccc2o1)Nc1cccc(F)c1 | 3 | -3 | -5 | 0 | -5 | 2
O=C(Nc1nc2c(s1)CN(C(=O)c1cc(-c3ccco3)on1)CC2)C1CC1 | -51 | 35* | -4 | -4 | 10 | -8
Cn1c2ccc(F)cc2c2ncn(Cc3cccnc3)c(=O)c21 | 0 | -1 | 0 | 3 | 6 | 2
Clc1ccc(Oc2nc3ccccc3c3nnc(-c4ccc(Br)cc4)n23)c(Cl)c1 | 5 | 37* | 5 | 3 | 9 | 4
O=C(c1ccc(Cl)cc1)c1c[nH]cc1-c1c(F)cccc1Cl | 3 | 32* | 10 | 2 | 6 | 6
Cc1cc(C)cc(-n2ccn3c(CCC(=O)Nc4ccc(F)cc4)nnc3c2=O)c1 | 12 | 22 | -14 | 5 | 19 | 10
O=C(Cc1nc(-c2ccccn2)n[nH]1)NCCC1=CCCCC1 | -10 | -65 | -293 | -5 | 9 | -5
Nc1ccc(NC(=O)c2cc3c(s2)CCC3)cc1[N+](=O)[O-] | 12 | 58* | 57* | 4 | 5 | 11
Cc1noc(-c2ccc(-n3ncc(C(=O)NCc4ccccc4F)c3C)nc2)n1 | 1 | 40* | 18 | 1 | 14 | 0
Cc1sc(NC(=O)CN2CCCCC2)nc1-c1ccc2c(c1)CCN2C(=O)c1cccc(F)c1 | -36 | 36* | -17 | 3 | 0 | -1

Assay outcomes from PubChem BioAssay.
